Jurkat NFkB inh – inhibitors of the PMA/ionomycin-induced NF-kB reporter in Jurkat cells; AID 435003; inhibition, % at 4 µM; hit rate 0.53% among 330,000; PMA/ionomycin-induced NF-kB luciferase reporter, luminescence; in the data active means inhibition above about 50%
697 NFkB inh – inhibitors of the PMA/ionomycin-induced NF-kB reporter in 697 B cells | 697 B-cell NF-kB luciferase reporter, 16 h | inhibition, % at 4 µM | hit rate 0.33% among 330,000; in the data active means inhibition above about 35%
Shn3 3UTR inh – reduces Shn3 3'UTR luciferase signal in osteoblasts; Clone20 osteoblast Shn3 3'UTR firefly luciferase, 24 h; inhibition, % at 12.5 µM; hit rate 0.52% among 360,000; AID 588674;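 active means mean inhibition of at least 75% with every replicate also reaching 75%; inconclusive means mean inhibition at least 75% but some replicate below; inactive means mean inhibition below 75%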;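 further: 0% = median of neutral control wells and 100% = pilot-screen positive control compound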
Calb FLC – C. albicans growth modulation with fluconazole. C. albicans CaCi-2 (fluconazole-resistant clinical isolate) + fluconazole, Alamar Blue growth, 48 h. growth inhibition, % (test concentration not listed). hit rate 0.57% among 300,000. AID 1979;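 active means growth inhibition above about 58% in most replicates, limit read from the data, passing the limit was not always enough; inconclusive means exactly half the replicates above a set limit; inactive means most replicates below a set limit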;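 further: all wells also contain fluconazole at 8 µg/ml as a sub-toxic cotreatment; 0% = median of DMSO wells and 100% = median of geldanamycin control wells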
Beta cell apopt – blocks beta cell apoptosis; INS-1E cytokine-induced death, ATP luminescence, 48 h; percent of positive-control rescue, neutral wells zero; AID 435005; hit rate 0.8% among 300,000; protection from apoptosis, % (concentration not given with the values);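 active means Every replicate reaches about 75%, or at least half do and their mean reaches it too, limit read from the data; inconclusive means At least half of replicates reach the limit but their mean does not; inactive means Under half of replicates reach the limit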;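 further: 0% = cytokine-treated negative control wells and 100% = positive control rescue; higher means more ATP so stronger rescue from cytokine killing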
697 NFkB conf – lowers PMA/ionomycin-induced NF-kB signal in 697 B cells; shares compounds with 697 NFkB inh; 697 B-cell NF-kB luciferase, 16 h; inhibition, % at 4 µM; hit rate 35% among 2,000; in the data active means inhibition mostly above about 28%, no sharp cut-off; inactive means mostly below about 22%
* hit, by the source's call. Hits are enriched below; roughly 2% of the tested compounds scored in any of these assays.

Screening Cc1c(C)n2c(SCC(=O)N3CCN(c4ccccc4)CC3)nnc2[nH]c1=O returned Jurkat NFkB inh 1.3, 697 NFkB inh 1.1, Shn3 3UTR inh -2.1 and Calb FLC 4.8.
`Cc1cccc(Cn2cc(/C=C/[N+](=O)[O-])c3ccccc32)c1` gave Jurkat NFkB inh 16.3, 697 NFkB inh 6.4, Shn3 3UTR inh -9.7, Calb FLC -4.7 and Beta cell apopt -0.5.
`COc1ccc(NC(=O)C(=O)NCCC2CCCCN2S(=O)(=O)c2ccccc2)cc1` (stereo unspecified) gave Jurkat NFkB inh 30.3, 697 NFkB inh -58.5, Shn3 3UTR inh -37.2 and Calb FLC -13.7.
Screening CCCC(c1c(C)n(C)n(-c2ccccc2)c1=O)c1c(C)n(C)n(-c2ccccc2)c1=O returned Jurkat NFkB inh -0.9, 697 NFkB inh 40.5*, Shn3 3UTR inh 8.2, Calb FLC 3.0, Beta cell apopt -3.4 and 697 NFkB conf -0.1.
Screening COc1ccc(C(=O)Nc2nc(-c3ccccn3)cs2)cc1S(=O)(=O)N1CCOCC1 returned Jurkat NFkB inh 9.5, 697 NFkB inh -1.7, Shn3 3UTR inh 68.8 and Beta cell apopt 54.3.
Screening Cc1ccc(NC(=O)c2ccccc2O)cc1 returned Jurkat NFkB inh -97.3, 697 NFkB inh -212.9, Shn3 3UTR inh -65.5, Calb FLC -20.7 and Beta cell apopt -6.6.
COCCN(C(=O)C1CC(=O)N(Cc2ccccc2)C1)c1nc(-c2ccc([N+](=O)[O-])cc2)cs1 (stereo unspecified) was read as Jurkat NFkB inh -15.9, 697 NFkB inh -27.4, Shn3 3UTR inh 68.8 and Beta cell apopt -0.6.
`CCOc1cc(N2CCOCC2)c(OCC)cc1NC(=O)CN1C(=O)NC(C)(c2ccc(OC)cc2)C1=O` (stereo unspecified) gave Shn3 3UTR inh -13.5.
Fc1ccc(C2=Nn3c(nnc3-c3n[nH]c4c3CCC4)SC2)cc1 was read as Jurkat NFkB inh -8.7, 697 NFkB inh 43.6*, Shn3 3UTR inh 10.0, Calb FLC -11.4, Beta cell apopt -10.3 and 697 NFkB conf 53.4*.
`O=C(NCc1ccccn1)c1cc(-c2ccc(-c3ccccc3)cc2)nc2ccccc12` gave Jurkat NFkB inh -53.4, 697 NFkB inh inactive, Shn3 3UTR inh 15.1, Calb FLC 9.1, Beta cell apopt -3.5 and 697 NFkB conf inactive.
CC1CC(C)CN(S(=O)(=O)c2ccc(C(=O)NCCCn3ccnc3)cc2)C1 (stereo unspecified) was read as Jurkat NFkB inh 1.5, 697 NFkB inh 69.6*, Shn3 3UTR inh 46.8, Calb FLC 7.2, Beta cell apopt 113.8* and 697 NFkB conf 50.3*.
For O=C(c1ccc(Cl)cc1Cl)N1CCc2ccccc21 the results were Jurkat NFkB inh 7.7, 697 NFkB inh -1.1, Shn3 3UTR inh -11.9, Calb FLC 4.5 and Beta cell apopt 0.3.
Cc1noc(C)c1CSc1nc2[nH]ncc2c(=O)n1-c1ccccc1 was read as Jurkat NFkB inh 39.1, 697 NFkB inh 54.7*, Calb FLC -1.8, Beta cell apopt 23.3 and 697 NFkB conf 54.8*.
For COc1ccc(NC(=S)Nc2ccc3c(c2)c(=O)n(C)n3-c2ccccc2)cc1 the results were Shn3 3UTR inh -15.2.
For c1ccc(-c2nnc(-c3ccccc3)o2)cc1 the results were Jurkat NFkB inh -114.3, 697 NFkB inh -130.5, Shn3 3UTR inh -37.9, Calb FLC -1.9 and Beta cell apopt 1.6.
For O=C(NCCCn1ccnc1)c1ccc(S(=O)(=O)N2CCCCCC2)cc1 the results were Jurkat NFkB inh -15.4, 697 NFkB inh -20.4, Shn3 3UTR inh -12.1, Calb FLC 16.1 and Beta cell apopt 1.3.
Screening COc1ccccc1Nc1cc(C)nc(Nc2ccccc2OC)n1 returned Jurkat NFkB inh -3.9, 697 NFkB inh 8.6 and Shn3 3UTR inh 23.2.
`CCOC(COC(=O)c1ccccc1C(=O)O)c1ccccc1` (stereo unspecified) gave Shn3 3UTR inh -10.0.
`CCOc1cc(C(C(=O)NCC2CCCO2)N(C(=O)Cn2nnc3ccccc32)c2ccccc2OC)ccc1O` (stereo unspecified) gave Jurkat NFkB inh 7.8, 697 NFkB inh -5.6, Shn3 3UTR inh 9.8, Calb FLC -8.8 and Beta cell apopt 3.1.
O=C(Nc1ccc(-c2nc3ccccc3s2)cc1)C1=COCCO1 was read as Jurkat NFkB inh -61.1, 697 NFkB inh -299.6, Shn3 3UTR inh 70.5, Calb FLC 6.6, Beta cell apopt -0.6 and 697 NFkB conf -290.0.
`COC(=O)N/N=C/c1cc(Br)ccc1O` gave Jurkat NFkB inh -7.1, 697 NFkB inh -2.2, Shn3 3UTR inh 14.9, Calb FLC -4.7 and Beta cell apopt 2.3.
`C[C@H](CO)N1C[C@H](C)[C@@H](CN(C)S(=O)(=O)c2cn(C)cn2)Oc2ccc(NC(=O)NC3CCCCC3)cc2C1=O` gave Jurkat NFkB inh -5.8, 697 NFkB inh 3.9, Shn3 3UTR inh -3.6 and Beta cell apopt -2.8.
Screening Cc1ccc(/C=C2\SC(=S)N(CCCC(=O)Nc3cccc(C(=O)O)c3)C2=O)cc1 returned Jurkat NFkB inh -3.7, 697 NFkB inh 76.2*, Shn3 3UTR inh 12.1, Calb FLC -0.4, Beta cell apopt -1.7 and 697 NFkB conf 88.5*.
CCc1ccccc1NC(=O)CSc1nnc([C@@H]2CCCN2C(=O)OC(C)(C)C)o1 was read as Jurkat NFkB inh -14.6, 697 NFkB inh 35.7*, Shn3 3UTR inh -5.4, Calb FLC 5.5, Beta cell apopt -2.9 and 697 NFkB conf 16.0.
Screening COc1cccc(OC)c1C1=CC(=O)C[C@H](c2ccc3c(c2)OCO3)C1 returned Jurkat NFkB inh -5.5, 697 NFkB inh -10.9, Shn3 3UTR inh -0.3 and Beta cell apopt -4.2.
Screening O=C(c1ccc(CS(=O)Cc2ccccc2Cl)o1)N1CCN(c2ccccn2)CC1 (stereo unspecified) returned Jurkat NFkB inh -9.0, 697 NFkB inh -7.7, Shn3 3UTR inh -33.2, Calb FLC 7.7 and Beta cell apopt -2.9.
For C=CCn1c(CCC(O)CCCCC)n[nH]c1=S (stereo unspecified) the results were Jurkat NFkB inh 9.4, 697 NFkB inh 10.2, Shn3 3UTR inh 4.2, Calb FLC 8.6 and Beta cell apopt 3.0.
Screening CCOc1ccccc1NC(=O)C(=O)N/N=C/c1ccc([N+](=O)[O-])cc1 returned Jurkat NFkB inh 2.0, 697 NFkB inh 39.3*, Shn3 3UTR inh -10.9, Calb FLC 14.2, Beta cell apopt 1.8 and 697 NFkB conf 19.8.
COc1cc(C(=O)Nc2cc(C)ccn2)ccc1OCC(=O)N1CCOCC1 was read as Jurkat NFkB inh -13.1, 697 NFkB inh -22.6, Shn3 3UTR inh -31.9, Calb FLC -3.1 and Beta cell apopt 3.3.
`Cc1ccc2occ(/C=N/NC(=O)c3ccc(Cl)cc3)c(=O)c2c1` gave Jurkat NFkB inh 13.8, 697 NFkB inh -16.0, Shn3 3UTR inh 0.6, Calb FLC -14.9 and Beta cell apopt -2.2.
For Cc1cccc(S(=O)(=O)NC(=O)C2(C)CCN2C(=O)c2ccccc2)c1 (stereo unspecified) the results were Shn3 3UTR inh -14.8.
